This note sets out measurements from article PMC7862700, “An all-to-all approach to the identification of sequence-specific readers for epigenetic DNA modifications on cytosine”.

Common to all, as to assay: DAPPL (digital affinity profiling via proximity ligation, sequencing); 10 mM Tris-HCl pH 7.5, 50 mM NaCl, 1 mM DTT, 4% glycerol, room temperature, 30 min; GST-TFs on glutathione beads, 16-mer random dsDNA library, 0.1% formaldehyde crosslink after washing; high values mean tight binding
One test concerns the target T1, FEV (Homo sapiens, UniProt Q99581 1-238).
T1 sequence: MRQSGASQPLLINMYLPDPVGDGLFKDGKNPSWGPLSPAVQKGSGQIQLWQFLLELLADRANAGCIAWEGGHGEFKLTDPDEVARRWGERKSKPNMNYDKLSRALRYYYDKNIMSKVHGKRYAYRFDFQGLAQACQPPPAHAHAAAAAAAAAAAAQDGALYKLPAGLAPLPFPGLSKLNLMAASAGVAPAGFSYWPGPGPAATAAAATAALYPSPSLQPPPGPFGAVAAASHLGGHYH
The following applies: protein: recombinant; tags: N-terminal GST; dsDNA, one strand shown. A digest of the protocol: (§1)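 Human transcription factors fused to GST were expressed in yeast, captured on glutathione beads, given DNA barcodes and pooled with a GST-only negative control. Pools were incubated with 200 nmole of a 16-mer random double-stranded DNA library in Tris/NaCl/DTT/glycerol buffer at room temperature for 30 min. They were then washed, crosslinked with 0.1% formaldehyde, proximity-ligated (BsaI/T4 ligase, 1 h, 37 °C), PCR-amplified and sequenced on an Illumina NextSeq500. Binding signal is each 6-mer's read frequency for a factor divided by its frequency for the GST control.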

A further test addresses ETV5 (Homo sapiens, UniProt P41161 1-510). The following applies: protein: recombinant; tags: N-terminal GST; dsDNA, one strand shown. In short, it runs like this:
as §1

The next test deals with HSF1 (Homo sapiens, UniProt Q00613 1-529). The following applies: protein: recombinant; tags: N-terminal GST; chain copies: 3; dsDNA, one strand shown. In short, it runs like this:
as §1

The next test has as its target T2, SPIC (Homo sapiens, UniProt Q8N5J4 1-248).
T2 sequence: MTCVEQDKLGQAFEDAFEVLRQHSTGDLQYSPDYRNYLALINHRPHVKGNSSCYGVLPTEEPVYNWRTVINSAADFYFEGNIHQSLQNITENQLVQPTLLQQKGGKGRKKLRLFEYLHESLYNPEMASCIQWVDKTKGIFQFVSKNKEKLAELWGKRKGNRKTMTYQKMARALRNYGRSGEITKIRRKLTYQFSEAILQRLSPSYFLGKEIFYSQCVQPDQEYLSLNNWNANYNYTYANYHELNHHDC
Conditions: protein: recombinant; tags: N-terminal GST; dsDNA, one strand shown. A digest of the protocol: as §1

The next test has as its target ELF4 (Homo sapiens, UniProt Q99607 1-663). Conditions: protein: recombinant; tags: N-terminal GST; dsDNA, one strand shown. A digest of the protocol: as §1
The target of a further test is T3, ELK4 (Homo sapiens, UniProt P28324-2 1-405).
T3 sequence: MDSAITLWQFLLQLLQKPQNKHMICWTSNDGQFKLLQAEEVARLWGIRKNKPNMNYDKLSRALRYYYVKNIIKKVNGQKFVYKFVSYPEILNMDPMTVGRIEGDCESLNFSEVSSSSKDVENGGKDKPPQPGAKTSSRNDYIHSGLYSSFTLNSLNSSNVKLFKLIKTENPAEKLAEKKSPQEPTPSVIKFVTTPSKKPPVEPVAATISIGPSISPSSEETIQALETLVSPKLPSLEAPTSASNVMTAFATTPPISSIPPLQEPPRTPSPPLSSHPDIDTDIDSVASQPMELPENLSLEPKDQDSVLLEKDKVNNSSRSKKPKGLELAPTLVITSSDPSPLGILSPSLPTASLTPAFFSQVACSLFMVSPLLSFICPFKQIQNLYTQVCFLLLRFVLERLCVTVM
Conditions: protein: recombinant; tags: N-terminal GST; dsDNA, one strand shown. In short, it runs like this: as §1

The target in another test is T4, ETV2 (Homo sapiens, UniProt O00321 1-342).
T4 sequence: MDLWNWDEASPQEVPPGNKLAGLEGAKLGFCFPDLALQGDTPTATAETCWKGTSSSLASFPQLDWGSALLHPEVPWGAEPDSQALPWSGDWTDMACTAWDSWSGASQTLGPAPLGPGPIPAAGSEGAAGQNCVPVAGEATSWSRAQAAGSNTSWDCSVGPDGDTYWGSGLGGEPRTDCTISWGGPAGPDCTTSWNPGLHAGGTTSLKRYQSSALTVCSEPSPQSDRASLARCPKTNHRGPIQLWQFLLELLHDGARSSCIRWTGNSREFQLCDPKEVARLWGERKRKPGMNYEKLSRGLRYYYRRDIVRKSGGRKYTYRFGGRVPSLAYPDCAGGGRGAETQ
Conditions: protein: recombinant; tags: N-terminal GST; dsDNA, one strand shown. In short, it runs like this:
as §1

In a further test the target is T5, ELF3 (Homo sapiens, UniProt P78545 1-371).
T5 sequence: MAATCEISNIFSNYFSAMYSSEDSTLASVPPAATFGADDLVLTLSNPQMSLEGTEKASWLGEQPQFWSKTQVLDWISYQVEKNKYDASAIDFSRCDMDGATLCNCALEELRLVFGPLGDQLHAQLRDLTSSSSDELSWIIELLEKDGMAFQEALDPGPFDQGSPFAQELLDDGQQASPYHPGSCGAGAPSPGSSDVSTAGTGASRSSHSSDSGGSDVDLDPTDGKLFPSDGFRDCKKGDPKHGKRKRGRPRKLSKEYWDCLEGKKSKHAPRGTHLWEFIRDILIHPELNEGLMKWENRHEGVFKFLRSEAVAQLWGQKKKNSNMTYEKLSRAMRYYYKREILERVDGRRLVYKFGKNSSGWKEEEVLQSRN
Conditions: protein: recombinant; tags: N-terminal GST; dsDNA, one strand shown. In short, it runs like this:
as §1

The next test deals with CRX (Homo sapiens, UniProt O43186 1-299). Conditions: protein: recombinant; tags: N-terminal GST; dsDNA, one strand shown. A digest of the protocol: as §1
CRX, sequence (O43186 whole entry): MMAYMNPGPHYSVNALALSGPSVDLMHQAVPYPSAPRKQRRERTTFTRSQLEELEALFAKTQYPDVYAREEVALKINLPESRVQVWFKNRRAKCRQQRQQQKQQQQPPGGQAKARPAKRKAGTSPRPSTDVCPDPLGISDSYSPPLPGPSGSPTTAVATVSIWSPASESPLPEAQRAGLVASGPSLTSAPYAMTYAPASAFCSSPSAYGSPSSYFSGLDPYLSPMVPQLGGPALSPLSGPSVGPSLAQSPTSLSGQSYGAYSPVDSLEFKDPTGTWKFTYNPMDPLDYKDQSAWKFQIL
The target in a further test is ETV1 (Homo sapiens, UniProt P50549 1-477). The following applies: protein: recombinant; tags: N-terminal GST; dsDNA, one strand shown. A digest of the protocol: as §1
ETV1, sequence (P50549 whole entry): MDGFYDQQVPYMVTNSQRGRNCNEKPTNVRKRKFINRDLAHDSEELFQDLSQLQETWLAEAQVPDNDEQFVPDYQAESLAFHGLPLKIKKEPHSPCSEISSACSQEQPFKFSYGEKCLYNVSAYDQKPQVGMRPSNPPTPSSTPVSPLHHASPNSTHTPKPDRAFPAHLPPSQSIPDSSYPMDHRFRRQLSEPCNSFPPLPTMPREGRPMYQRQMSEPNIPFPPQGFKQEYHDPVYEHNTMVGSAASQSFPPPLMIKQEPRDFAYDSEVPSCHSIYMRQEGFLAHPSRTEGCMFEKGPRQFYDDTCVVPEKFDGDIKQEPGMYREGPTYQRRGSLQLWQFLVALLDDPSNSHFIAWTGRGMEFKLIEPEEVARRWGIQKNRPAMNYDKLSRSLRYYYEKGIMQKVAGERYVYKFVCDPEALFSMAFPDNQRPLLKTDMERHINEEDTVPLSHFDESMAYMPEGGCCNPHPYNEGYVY
A further test deals with T6, ERF (Homo sapiens, UniProt P50548 1-548).
T6 sequence: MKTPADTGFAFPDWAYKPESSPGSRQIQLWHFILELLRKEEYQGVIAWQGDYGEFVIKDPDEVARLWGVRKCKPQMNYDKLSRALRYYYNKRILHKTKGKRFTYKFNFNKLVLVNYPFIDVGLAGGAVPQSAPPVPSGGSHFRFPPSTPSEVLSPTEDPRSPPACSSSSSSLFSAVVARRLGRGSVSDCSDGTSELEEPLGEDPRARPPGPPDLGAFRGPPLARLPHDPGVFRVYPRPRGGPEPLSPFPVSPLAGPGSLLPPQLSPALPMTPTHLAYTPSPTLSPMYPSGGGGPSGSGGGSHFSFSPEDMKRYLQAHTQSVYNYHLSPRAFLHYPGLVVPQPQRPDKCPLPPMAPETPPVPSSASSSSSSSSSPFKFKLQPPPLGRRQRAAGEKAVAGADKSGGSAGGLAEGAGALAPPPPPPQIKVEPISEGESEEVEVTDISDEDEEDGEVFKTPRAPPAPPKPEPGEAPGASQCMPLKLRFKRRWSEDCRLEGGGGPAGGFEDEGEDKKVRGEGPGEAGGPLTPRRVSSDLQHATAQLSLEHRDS
The following applies: protein: recombinant; tags: N-terminal GST; dsDNA, one strand shown. A digest of the protocol: as §1

Another test deals with T7, ETV3L (Homo sapiens, UniProt Q6ZN32 1-361).
T7 sequence: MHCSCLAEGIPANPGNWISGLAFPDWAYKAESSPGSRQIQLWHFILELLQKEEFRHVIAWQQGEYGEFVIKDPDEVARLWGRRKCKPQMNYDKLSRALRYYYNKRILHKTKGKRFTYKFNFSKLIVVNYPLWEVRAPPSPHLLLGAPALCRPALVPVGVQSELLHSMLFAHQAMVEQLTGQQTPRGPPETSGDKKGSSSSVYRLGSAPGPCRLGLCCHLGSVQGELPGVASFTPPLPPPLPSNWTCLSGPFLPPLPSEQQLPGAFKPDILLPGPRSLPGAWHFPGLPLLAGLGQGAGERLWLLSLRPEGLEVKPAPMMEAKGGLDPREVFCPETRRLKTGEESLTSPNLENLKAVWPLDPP
Conditions: protein: recombinant; tags: N-terminal GST; dsDNA, one strand shown. In short, it runs like this: as §1

A further test addresses T8, ETS2 (Homo sapiens, UniProt P15036 1-469).
T8 sequence: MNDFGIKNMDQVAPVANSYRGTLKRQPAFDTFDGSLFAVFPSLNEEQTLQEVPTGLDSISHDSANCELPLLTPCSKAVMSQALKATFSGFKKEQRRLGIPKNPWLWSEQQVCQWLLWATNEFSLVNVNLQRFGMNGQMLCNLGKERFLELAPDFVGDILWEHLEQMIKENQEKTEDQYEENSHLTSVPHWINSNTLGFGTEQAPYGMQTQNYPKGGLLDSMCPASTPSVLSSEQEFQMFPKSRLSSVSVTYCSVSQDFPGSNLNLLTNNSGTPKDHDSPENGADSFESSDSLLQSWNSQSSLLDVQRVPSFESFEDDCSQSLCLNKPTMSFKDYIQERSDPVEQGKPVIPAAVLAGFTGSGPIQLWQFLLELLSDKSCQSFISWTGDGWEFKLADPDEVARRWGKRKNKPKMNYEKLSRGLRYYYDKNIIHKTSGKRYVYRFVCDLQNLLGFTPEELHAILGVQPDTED
The following applies: protein: recombinant; tags: N-terminal GST; dsDNA, one strand shown. In short, it runs like this:
as §1

In another test the target is T9, SPDEF (Homo sapiens, UniProt O95238 1-335).
T9 sequence: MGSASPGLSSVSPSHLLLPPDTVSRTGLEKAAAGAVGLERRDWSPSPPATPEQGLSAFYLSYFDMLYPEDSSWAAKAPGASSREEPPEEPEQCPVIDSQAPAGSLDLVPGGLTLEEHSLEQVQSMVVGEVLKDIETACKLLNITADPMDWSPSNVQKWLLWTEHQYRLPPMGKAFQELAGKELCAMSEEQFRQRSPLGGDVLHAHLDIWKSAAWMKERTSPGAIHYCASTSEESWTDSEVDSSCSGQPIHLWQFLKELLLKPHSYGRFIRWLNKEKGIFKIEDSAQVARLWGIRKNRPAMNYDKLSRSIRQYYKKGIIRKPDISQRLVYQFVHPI
The following applies: protein: recombinant; tags: N-terminal GST; dsDNA, one strand shown. In short, it runs like this:
as §1

The target of another test is T10, ETV7 (Homo sapiens, UniProt Q9Y603 1-341).
T10 sequence: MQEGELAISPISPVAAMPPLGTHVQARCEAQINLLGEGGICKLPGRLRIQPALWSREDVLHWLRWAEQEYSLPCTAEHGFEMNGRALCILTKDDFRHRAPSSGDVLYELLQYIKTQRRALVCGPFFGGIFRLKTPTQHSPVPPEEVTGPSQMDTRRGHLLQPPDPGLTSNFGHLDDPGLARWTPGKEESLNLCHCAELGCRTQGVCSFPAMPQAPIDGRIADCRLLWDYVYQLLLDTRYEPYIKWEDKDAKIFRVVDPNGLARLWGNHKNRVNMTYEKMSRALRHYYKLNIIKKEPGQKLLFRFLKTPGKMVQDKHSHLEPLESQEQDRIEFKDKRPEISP
Conditions: protein: recombinant; tags: N-terminal GST; dsDNA, one strand shown. A digest of the protocol:
as §1

A further test addresses T11, ELF5 (Homo sapiens, UniProt Q9UKW6-2 1-255).
T11 sequence: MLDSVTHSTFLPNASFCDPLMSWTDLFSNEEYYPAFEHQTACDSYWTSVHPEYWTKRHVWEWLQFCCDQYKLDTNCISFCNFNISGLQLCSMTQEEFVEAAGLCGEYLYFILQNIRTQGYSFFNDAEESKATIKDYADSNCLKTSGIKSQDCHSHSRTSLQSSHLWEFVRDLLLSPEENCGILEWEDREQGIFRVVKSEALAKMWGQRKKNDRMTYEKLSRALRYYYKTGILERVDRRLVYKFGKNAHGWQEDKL
Conditions: protein: recombinant; tags: N-terminal GST; dsDNA, one strand shown. A digest of the protocol:
as §1

The target in the next test is T12, ETV3 (Homo sapiens, UniProt P41162-2 1-143).
T12 sequence: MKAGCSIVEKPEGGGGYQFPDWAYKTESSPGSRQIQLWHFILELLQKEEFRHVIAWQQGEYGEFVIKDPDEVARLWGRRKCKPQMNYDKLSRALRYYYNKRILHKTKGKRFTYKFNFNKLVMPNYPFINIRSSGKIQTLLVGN
The following applies: protein: recombinant; tags: N-terminal GST; dsDNA, one strand shown. A digest of the protocol:
as §1

In the next test the target is ETV6 (Homo sapiens, UniProt P41212 1-452). Conditions: protein: recombinant; tags: N-terminal GST; dsDNA, one strand shown. A digest of the protocol:
as §1

ETV6, sequence (P41212 whole entry): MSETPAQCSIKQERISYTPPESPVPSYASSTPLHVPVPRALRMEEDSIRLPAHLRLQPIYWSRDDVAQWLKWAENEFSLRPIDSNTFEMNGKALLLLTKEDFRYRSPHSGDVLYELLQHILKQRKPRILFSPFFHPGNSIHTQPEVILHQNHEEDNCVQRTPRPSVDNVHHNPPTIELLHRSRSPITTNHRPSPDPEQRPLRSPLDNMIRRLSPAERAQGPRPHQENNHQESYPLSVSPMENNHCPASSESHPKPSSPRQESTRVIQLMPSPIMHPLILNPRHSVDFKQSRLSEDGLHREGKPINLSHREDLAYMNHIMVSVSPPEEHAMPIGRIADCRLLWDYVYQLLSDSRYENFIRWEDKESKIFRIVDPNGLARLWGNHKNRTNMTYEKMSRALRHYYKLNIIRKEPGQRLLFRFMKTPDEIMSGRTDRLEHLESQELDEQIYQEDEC
ELF4, sequence (Q99607 whole entry): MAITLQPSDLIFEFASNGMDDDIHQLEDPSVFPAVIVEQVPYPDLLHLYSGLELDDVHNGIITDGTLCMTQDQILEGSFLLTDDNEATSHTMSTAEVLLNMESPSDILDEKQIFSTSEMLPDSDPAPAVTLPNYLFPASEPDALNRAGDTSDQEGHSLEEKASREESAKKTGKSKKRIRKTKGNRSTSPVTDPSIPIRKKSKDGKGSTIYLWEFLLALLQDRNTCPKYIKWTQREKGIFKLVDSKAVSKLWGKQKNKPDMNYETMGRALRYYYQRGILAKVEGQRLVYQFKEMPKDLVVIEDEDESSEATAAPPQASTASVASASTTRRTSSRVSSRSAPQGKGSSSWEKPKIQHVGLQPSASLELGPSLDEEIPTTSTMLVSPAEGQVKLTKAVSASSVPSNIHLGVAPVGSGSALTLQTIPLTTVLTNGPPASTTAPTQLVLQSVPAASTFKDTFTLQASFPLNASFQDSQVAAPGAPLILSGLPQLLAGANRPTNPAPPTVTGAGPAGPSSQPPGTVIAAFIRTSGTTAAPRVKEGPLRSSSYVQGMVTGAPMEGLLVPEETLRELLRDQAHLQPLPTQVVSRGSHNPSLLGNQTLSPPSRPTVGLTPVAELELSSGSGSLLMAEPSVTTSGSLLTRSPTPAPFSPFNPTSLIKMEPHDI
HSF1, sequence (Q00613 whole entry): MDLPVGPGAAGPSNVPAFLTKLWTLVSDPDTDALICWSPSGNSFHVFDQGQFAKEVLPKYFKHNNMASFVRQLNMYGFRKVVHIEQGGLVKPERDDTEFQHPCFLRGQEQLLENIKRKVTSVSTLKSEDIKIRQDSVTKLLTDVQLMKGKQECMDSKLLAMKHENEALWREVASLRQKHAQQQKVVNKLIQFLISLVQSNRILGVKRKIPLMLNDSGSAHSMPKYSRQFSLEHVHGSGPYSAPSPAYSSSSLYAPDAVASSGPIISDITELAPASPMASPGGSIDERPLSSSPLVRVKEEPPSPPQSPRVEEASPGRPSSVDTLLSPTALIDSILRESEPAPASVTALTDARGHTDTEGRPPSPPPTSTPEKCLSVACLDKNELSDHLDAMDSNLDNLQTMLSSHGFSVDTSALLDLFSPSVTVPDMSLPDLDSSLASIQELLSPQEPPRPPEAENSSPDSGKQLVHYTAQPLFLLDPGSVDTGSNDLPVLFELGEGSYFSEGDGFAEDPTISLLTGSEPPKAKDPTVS
ETV5, sequence (P41161 whole entry): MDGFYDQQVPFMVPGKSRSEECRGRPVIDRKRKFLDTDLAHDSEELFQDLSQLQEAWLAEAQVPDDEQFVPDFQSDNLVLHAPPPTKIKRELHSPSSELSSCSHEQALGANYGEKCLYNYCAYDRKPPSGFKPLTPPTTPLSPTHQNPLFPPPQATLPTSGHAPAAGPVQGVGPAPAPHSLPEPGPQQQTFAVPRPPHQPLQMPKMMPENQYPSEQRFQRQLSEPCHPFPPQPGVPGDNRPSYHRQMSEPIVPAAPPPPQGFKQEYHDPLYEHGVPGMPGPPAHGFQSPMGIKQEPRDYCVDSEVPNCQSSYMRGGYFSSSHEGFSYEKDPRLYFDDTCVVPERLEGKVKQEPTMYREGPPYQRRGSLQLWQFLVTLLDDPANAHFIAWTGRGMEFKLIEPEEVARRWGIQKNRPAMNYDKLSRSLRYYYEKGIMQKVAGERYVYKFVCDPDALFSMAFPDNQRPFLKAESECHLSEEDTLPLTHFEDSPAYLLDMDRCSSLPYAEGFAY

As to ATCTAA, the binding signal was 1.14 fold enrichment (6-mer frequency, TF over GST control) with FEV; 1.15 fold enrichment (6-mer frequency, TF over GST control) with ETV5; 1.49 fold enrichment (6-mer frequency, TF over GST control) in the test with HSF1; 1.13 fold enrichment (6-mer frequency, TF over GST control) with SPIC; 1.23 fold enrichment (6-mer frequency, TF over GST control) with ELF4; 1.24 fold enrichment (6-mer frequency, TF over GST control) in the test with ELK4. Further, the binding signal in the test with ETV2 is 1.22 fold enrichment (6-mer frequency, TF over GST control); in the test with ELF3, 1.12 fold enrichment (6-mer frequency, TF over GST control); in the test with CRX it was 1.83 fold enrichment (6-mer frequency, TF over GST control); with ETV1 it was 1.16 fold enrichment (6-mer frequency, TF over GST control); in the test with ERF, 1.2 fold enrichment (6-mer frequency, TF over GST control); in the test with ETV3L it was 1.19 fold enrichment (6-mer frequency, TF over GST control). The binding signal with ETS2 is 1.2 fold enrichment (6-mer frequency, TF over GST control); with SPDEF it was 1.11 fold enrichment (6-mer frequency, TF over GST control); in the test with ETV7 it was 1.22 fold enrichment (6-mer frequency, TF over GST control); with ELF5, 1.17 fold enrichment (6-mer frequency, TF over GST control); with ETV3, 1.24 fold enrichment (6-mer frequency, TF over GST control); with ETV6, 1.17 fold enrichment (6-mer frequency, TF over GST control).
